The structures appear in SMILES notation. Unmarked numbers belong to inactive results. A call without a number means that no potency is given here. Calls of active or inactive are those of the source. Calls come from the whole dose curve.
Potency is the fitted concentration of half-maximal effect.

Thyrotropin-releasing hormone receptor (Homo sapiens), sequence (P34981 whole entry, looked up): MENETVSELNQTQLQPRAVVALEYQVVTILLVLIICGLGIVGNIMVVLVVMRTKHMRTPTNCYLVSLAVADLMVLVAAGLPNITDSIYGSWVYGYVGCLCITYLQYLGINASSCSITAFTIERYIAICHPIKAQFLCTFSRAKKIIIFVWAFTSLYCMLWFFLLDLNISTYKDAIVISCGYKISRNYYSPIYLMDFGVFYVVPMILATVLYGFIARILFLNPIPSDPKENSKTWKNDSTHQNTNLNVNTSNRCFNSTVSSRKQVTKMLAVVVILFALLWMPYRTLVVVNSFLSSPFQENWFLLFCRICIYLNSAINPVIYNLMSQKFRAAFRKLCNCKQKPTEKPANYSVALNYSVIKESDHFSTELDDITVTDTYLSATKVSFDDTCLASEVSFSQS

This assay concerns the target Thyrotropin-releasing hormone receptor (Homo sapiens) (UniProt P34981). As to the kind of experiment: qHTS assay to identify small molecule agonists of the thyrotropin-releasing hormone receptor (TRHR) signaling pathway (AID 1346891).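 For activation: HEK293 cells expressing TRHR with calcium dye readout.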 Conditions: TRHR-HEK293 calcium fluorescence, agonist mode; series mostly up to 57.6 µM. An excerpt: National Center for Advancing Translational Sciences [NCATS] NIH Chemical Genomics Center [NCGC] U.S. Environmental Protection Agency [EPA] National Institutes of Environmental Health Sciences [NIEHS] National Toxicology Program [NTP] Assay overview: Thyrotropin-releasing hormone (TRH) receptor (TRHR) is a G-protein-coupled receptor which binds the tripeptide thyrotropin releasing hormone. TRHR is found in the brain and, when bound by TRH, acts (through phospholipase C) to increase intracellular inositol trisphosphate. It plays a crucial role in the anterior pituitary where it controls the synthesis and secretion of thyroid stimulating hormone and prolactin. The TRHR-Hek293 assay is a cell-based assay, and it has the potential to screen G protein-coupled receptors. A compound/drug can either activate (agonist) or suppress (antagonist) GPCRs that can be monitored by levels of intracellular calcium. Using this assay, the Tox21 10K compound library was screened to identify potential TRHR agonists.
Assay Protocol Summary: The TRHR-Hek293 cells were dispensed at 1500cells/4uL/well in 1536-well black-clear bottom plates using a Multidrop dispenser. After the assay plates were incubated at a 37 C/5% CO2 incubator for 18 hours, 4 uL of Dye-Loading Solution was added to each well. The plates were incubated at 37 C for 2 hours. For agonist mode, 23 nL of compounds dissolved in DMSO, positive controls or DMSO only was transferred to the assay plate by a pin tool. The fluorescence intensity in the plates was measured using FDSS 7000EX kinetic plate reader for 3 min at 1 sec intervals. Each test compound was measured at 15 concentrations and in triplicates.
For the compound `CCOC(=O)CBr`, the Potency entry was “inactive”.
For `ClC=C(Cl)Cl`, the Potency entry was “inactive”.
Consider `N#CCC#N`, for which the Potency entry is “inactive”.
For `Nc1ccc([N+](=O)[O-])cc1[N+](=O)[O-]`, the Potency entry is “inactive”.
The same measure, in the same setting: then `O=C(CCl)c1ccc(Cl)cc1Cl`, with “inactive”; and `O=C1NCN(c2ccccc2)C12CCN(CCCOc1ccc(F)cc1)CC2`, with 6.01 µM (active); and `C=CCCl`, with “inactive”.
For the compound `C(=NC1CCCCC1)=NC1CCCCC1`, the Potency result was “inactive”.
Same read-out and setting: then `c1ccoc1`, with “inactive”; and `CC(=O)c1cc2c(cc1C)C(C)(C)C(C)CC2(C)C` (stereo not given), with “inactive”; and `O=C(NCc1cccnc1)Nc1ccc([N+](=O)[O-])cc1`, with “inactive”.
The same measure, in the same setting: then `CC(Cl)Cl`, with “inactive”; and `CO/N=C(/C(=O)OC)c1ccccc1COc1ccccc1C`, with “inactive”; and `C=CCOC(C)=O`, with “inactive”.
Consider `O=[N+]([O-])c1cc(C(F)(F)F)cc([N+](=O)[O-])c1Cl`, for which the Potency entry is “inactive”.
Turning to `C=CC(=O)OC(C)(C)C`, the Potency entry was “inactive”.
Turning to `CNP(=O)(OC)Oc1ccc(C(C)(C)C)cc1Cl` (stereo not given), the Potency entry is “inactive”.
For the compound `CC(C)(OO)c1ccccc1`, the Potency result was “inactive”.
In the case of `CCCCC(CC)COP(=O)(Oc1ccccc1)Oc1ccccc1` (stereo not given), the Potency entry is “inactive”.
On to `CC(=O)NC1CCSC1=O` (stereo not given), for which the Potency result was “inactive”.
On the same count and under the same terms, the value for `C[C@H]1CNCCc2ccc(Cl)cc21` was “inactive”; that for `NS(=O)(=O)C(F)(F)C(F)(F)C(F)(F)C(F)(F)C(F)(F)C(F)(F)C(F)(F)C(F)(F)F` was “inactive”; that for `CN(N=O)c1ccc([N+](=O)[O-])cc1` was “inactive”.
The same measure, in the same setting: then `CC1CC(CC2CCC(N)C(C)C2)CCC1N` (stereo not given), with “inactive”; and `CCCCCCCCCCOC(=O)c1ccccc1C(=O)OCCCCCCCCCC`, with “inactive”; and `CO/C=C(/C(=O)OC)c1ccccc1COc1cccc(C(F)(F)F)n1`, with “inactive”.
With `CCCCNP(N)(N)=S`, the Potency result is “inactive”.
As to `O=[N+]([O-])c1ccccc1CCl`, the Potency result was “inactive”.
On the same count and under the same terms, the value for `COc1nn(CSP(=S)(OC)OC)c(=O)s1` was “inactive”; that for `O=C1c2ccccc2C(=O)C1C(=O)C(c1ccccc1)c1ccccc1` was “inactive”.
The same measure, in the same setting: the value for `O=C(C(Cl)(Cl)Cl)C(Cl)(Cl)Cl` was “inactive”; that for `CCOP(=O)(OCC)O/C(=C/Cl)c1ccc(Cl)cc1Cl` was “inactive”.
Turning to `Nc1nc(=S)[nH][nH]1`, the Potency result is “inactive”.
Consider `O=NN1CCCCCC1`, for which the Potency result was “inactive”.
In the case of `CCC(Cl)CCl` (stereo not given), the Potency result was “inactive”.
As for `CO[C@@H]1[C@H](OC(=O)NC(=O)CCl)CC[C@]2(CO2)[C@H]1[C@@]1(C)O[C@@H]1CC=C(C)C`, the activation was -0.27% [at 11.8 µM].
`CCCCCCCCOC(=O)c1ccc(C(=O)OCCCCCCCC)c(C(=O)OCCCCCCCC)c1`: the Potency entry was “inactive”.
In the case of `C=CC(=O)OCC(C)O` (stereo not given), the Potency result is “inactive”.
For `CC(=O)[C@H]1CC[C@H]2[C@@H]3CC[C@H]4C[C@](C)(O)CC[C@]4(C)[C@H]3CC[C@]12C`, the Potency entry is “inactive”.
Same read-out and setting: then `COC(=O)C(C)N(C(=O)Cc1ccccc1)c1c(C)cccc1C` (stereo not given), with “inactive”.

These data come from PubChem BioAssay (Tox21).
